Bioassay records from PubChem.
A selection: hits, their analogues and other compounds. The true share with any hit is near 3.1%.
p47phox inh = p47phox/p22phox peptide binding inhibitors, primary screen, biochemical, uHTS, NADPH oxidase regulatory subunit; AID 1274, 2008; fluorescence polarization, 2 h; inhibition, % at 24.7 µM; 0.53% of 220,000 active; Neutrophil cytosol factor 1 (Homo sapiens), P14598;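 active = inhibition above about 30%, limit read from the data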;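 note: 0% = p47phox with labelled peptide and 100% = labelled peptide alone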
Mcl-1 Bim block = inhibitors of Bim peptide binding to Mcl-1, primary screen, biochemical, bead-based flow cytometry, multiplex | Bim peptide-Mcl-1 binding | inhibition, % at 10 µM | 0.1% of 190,000 active; in the data active = inhibition above about 40%;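 note: 0% = no compound tracer wells and 100% = peptide blocker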
Target sequence (Q07820 whole entry, looked up): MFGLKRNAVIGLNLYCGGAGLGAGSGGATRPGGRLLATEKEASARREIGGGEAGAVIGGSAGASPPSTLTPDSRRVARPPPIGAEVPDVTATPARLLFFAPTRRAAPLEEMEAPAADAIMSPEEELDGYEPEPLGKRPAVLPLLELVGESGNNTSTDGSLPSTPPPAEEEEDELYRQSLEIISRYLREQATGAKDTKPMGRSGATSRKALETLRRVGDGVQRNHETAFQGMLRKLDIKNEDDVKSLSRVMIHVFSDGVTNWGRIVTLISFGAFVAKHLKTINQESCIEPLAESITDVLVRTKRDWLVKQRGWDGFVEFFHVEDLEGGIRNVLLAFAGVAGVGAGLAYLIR
Mcl1 Bid PPI = Mcl-1/Bid binding inhibitors, primary screen, biochemical, TR-FRET, 1536-well. Induced myeloid leukemia cell differentiation protein Mcl-1 (Homo sapiens), Q07820. TR-FRET Mcl-1/Bid-Dy647 peptide binding. inhibition, % at 21.7 µM. 0.97% of 220,000 active. AID 1021, 2008;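 active = compounds that cut the binding signal by more than half at the single screening dose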;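 note: His-tagged Mcl-1 with europium anti-His antibody binding Bid BH3 peptide; 0% = Mcl-1 plus peptide wells and 100% = peptide-only wells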
14-3-3 Bad inh = inhibitors of 14-3-3 zeta/Bad binding, primary screen, biochemical, TR-FRET, bovine 14-3-3 zeta; TR-FRET 14-3-3zeta/Dy647-pBad peptide displacement, 1 h; inhibition, % at 21.7 µM; 0.71% of 220,000 active;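 active = inhibition above about 70%, limit read from the data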;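 note: 0% = full 14-3-3 plus peptide FRET controls and 100% = background without 14-3-3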
Target sequence (P63103 whole entry, looked up): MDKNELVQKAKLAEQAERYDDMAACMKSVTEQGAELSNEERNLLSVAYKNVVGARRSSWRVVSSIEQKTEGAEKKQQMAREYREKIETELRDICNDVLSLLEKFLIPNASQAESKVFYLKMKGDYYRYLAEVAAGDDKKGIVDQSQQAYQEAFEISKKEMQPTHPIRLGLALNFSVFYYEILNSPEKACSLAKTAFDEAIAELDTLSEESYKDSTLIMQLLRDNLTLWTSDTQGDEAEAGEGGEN
Mcl1 Noxa PPI = Mcl-1/Noxa binding inhibitors, primary screen, biochemical, TR-FRET, 1536-well | inhibition, % at 21.7 µM | Induced myeloid leukemia cell differentiation protein Mcl-1 (Homo sapiens), Q07820 | TR-FRET Mcl-1/Noxa peptide binding, 2 h | AID 1022, 2008 | 1.5% of 220,000 active;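 active = compounds that cut the protein-peptide binding signal by more than 50% relative to plate controls in a single-dose test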;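 note: His-tagged Mcl-1 with rhodamine Noxa BH3 peptide and terbium anti-His antibody; 0% = Mcl-1 plus Noxa peptide wells and 100% = peptide-only wells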
* marks the source's active call; other numbers are inactive results; nt = no result shown; [ ] = remark or other dose.

SMILES | p47phox inh | Mcl-1 Bim block | Mcl1 Bid PPI | 14-3-3 Bad inh | Mcl1 Noxa PPI
Cc1ccc(OCCNC(=O)Cc2ccc(F)cc2)cc1 | -5 | 2 | -6 | -5 | 6
O=[N+]([O-])c1ccc(C2Nc3cccc4cccc(c34)N2)cc1 | 3 | -9 | -64 | 1 | 67*
O=C1C(=Cc2ccc(Br)o2)C(=O)c2ccccc21 | -17 | 2 | 76* | 89*[fluorescence artefact?] | 105*
c1ccc(-c2nc3ccccc3c3nncn23)cc1 | 35* | 0 | -7 | 10 | 1
CCOc1ccc(C2C(C(C)=O)=C(O)C(=O)N2CCc2c[nH]c3ccccc23)cc1 (stereo not drawn) | -4 | -1 | -51 | 0 | 18
CCOC(=O)NC(CC(=O)O)c1ccc(OC)c(OC)c1 (stereo not drawn) | 68* | 1 | -18 | 17 | -8
O=C(CSc1ccccn1)N/N=C/c1cc([N+](=O)[O-])ccc1O | 1 | nt | -63 | -4 | -53
COC(=O)c1[nH]c2ccccc2c1NC(=O)C(C)N1CC(C)OC(C)C1 (stereo not drawn) | -6 | nt | -7 | -16 | 25
O=C(COC(=O)c1cc(=O)[nH]c(=O)[nH]1)Nc1cccc(S(=O)(=O)N2CCCCC2)c1 | -3 | -2 | -11 | -7 | -17
COc1ccc(-c2cnnc(N/N=C/c3ccc(O)c(O)c3)n2)cc1 | -41 | -9 | -93 | 3 | 46
O=C(NC(NC1CCS(=O)(=O)C1)C(=O)c1cccs1)c1ccccc1 (stereo not drawn) | 2 | -6 | 2 | 1 | 8
CCOC(=O)C(NCCCCl)c1ccccc1 (stereo not drawn) | -2 | 2 | -20 | 73* | 7
O=C(NNc1c2ccccc2nc2ccccc12)C(O)c1ccccc1 (stereo not drawn) | -9 | nt | -73 | -4 | -2
O=C(NN=C1C2CC3CC1CC(Cl)(C3)C2)c1cccs1 | -11 | 1 | -3 | 5 | -3
CSc1nc(Cl)c(Cc2ccc(OCC(C)C)cc2)c(N2CCOCC2)n1 | -5 | -8 | -11 | 0 | 8
CCOC(=O)N1CCN(c2ccc(C(=O)CC)cc2F)CC1 | 9 | 3 | -11 | -11 | -4
Cc1noc2ncnc(SCc3ccc(C(F)(F)F)cc3)c12 | -4 | nt | 69* | 3 | 11
CN(C)S(=O)(=O)c1ccc2[nH]cc(/C=C/c3nc4ccccc4c(=O)n3-c3ccccc3)c2c1 | -39 | -4 | -2 | -7 | 3
CC(=O)c1ccc(N2CCN(C(=O)CCCn3c(=S)[nH]c4cc5c(cc4c3=O)OCO5)CC2)cc1 | -15 | 0 | 55* | -9 | 35
CN(C)C=Nc1nonc1-c1ccccc1 | -10 | nt | 1 | -8 | 0
COc1ccc(OC)c(NC(=O)COC(=O)c2cc3c(s2)CCC3)c1 | -9 | 95* | -68 | 43 | 72*
CCOc1ccc(NC(=O)/C=C/c2ccccc2)c([N+](=O)[O-])c1 | -9 | -2 | -24 | 4 | 22
O=S(=O)(Nc1ccncc1Cl)c1ccc2ccccc2c1 | -5 | 0 | -17 | 72* | -3
CCCn1nc(NC(=O)c2cccs2)c2cc3ccccc3nc21 | -18 | 0 | 18 | 77*[fluorescence artefact?] | 15
COc1ccc(CCNS(=O)(=O)c2ccc3c(c2)OCCO3)cc1 | -11 | 0 | -39 | 84* | -19
SMILES | p47phox inh | Mcl-1 Bim block | Mcl1 Bid PPI | 14-3-3 Bad inh | Mcl1 Noxa PPI
COc1ccc(C(=O)NCC(=O)N/N=C/C=C/c2ccccc2)cc1OC | -4 | 2 | -40 | -8 | 14
Cc1ccccc1Nc1nnc(SCC(=O)NCc2ccco2)s1 | -9 | -3 | -21 | -1 | 61*
COc1ccc(Cl)cc1C(Nc1cccnc1)c1ccc2cccnc2c1O (stereo not drawn) | 5 | 0 | 97* | 28 | 46
O=C(Nc1cccnc1)c1cccc(-c2cc3ccccc3oc2=O)c1 | 1 | -1 | 57* | 78* | 28
O=C(CSc1nc2cc([N+](=O)[O-])ccc2n1-c1ccccc1)NCc1ccc2c(c1)OCO2 | -2 | 4 | 3 | -2 | 58*
Cc1onc(-c2ccccc2)c1C(=O)Nc1ccon1 | 36* | 0 | -20 | 11 | -6
COc1ccc(NS(=O)(=O)c2cccc(NC(=O)CCC(=O)c3cccs3)c2)cc1 | -9 | 0 | -57 | 5 | 7
NC(=O)c1cnn2c(-c3cccc(C(F)(F)F)c3)ccnc12 | -7 | nt | 98* | -2 | 3
Cc1cc(C)c(S(=O)(=O)N(C)CC(N)=O)c(C)c1 | 63* | 0 | -20 | -15 | -8
CC12CN3CC(C)(CN(C1)C3c1ccccc1Cl)C2O (stereo not drawn) | -18 | -2 | -3 | 1 | 88*
COc1cc(/C=N/NC(=S)Nc2cccc(Cl)c2C)ccc1OCC(=O)N1CC(C)OC(C)C1 (stereo not drawn) | -6 | -4 | -20 | 6 | 1
CCCC(c1nnnn1Cc1ccc(F)cc1)N1CCN(C2CCCCC2)CC1 (stereo not drawn) | -16 | 0 | 33 | 75* | 36
COc1ccc(NC(=O)COC(=O)c2ccc(Cl)c(S(N)(=O)=O)c2)c([N+](=O)[O-])c1 | 0 | nt | -13 | -5 | 53*
CC(C)(C)c1ccc(C(=O)Nc2ccc(CN3CCS(=O)(=O)CC3)cc2)cc1 | -4 | nt | -7 | -1 | 9
C=CCNc1nc(-c2cc3ccccc3o2)cs1 | -9 | 0 | 55* | 12 | 19
CCc1cccc(CC)c1NC(=O)COC(=O)c1ccc(F)c(S(=O)(=O)N(CC)CC)c1 | -13 | -13 | -46 | -6 | -1
O=c1c(-c2ccc(O)cc2)coc2cc(O)cc(O)c12 | 4 | nt | -66 | 0 | 2
CC(C)CCOc1ccc(/C=C2\CCn3c2nc2cc(C(=O)O)ccc2c3=O)cc1 | -7 | 0 | -22 | 41 | 78*
Cc1ccc(CN2CCN(Cc3cnc(C)[nH]3)CC2CCO)cc1 (stereo not drawn) | 0 | -2 | -4 | -12 | 10
CCOC(=O)C1CCCN(c2c(Nc3ccc(C)c(C)c3)c(=O)c2=O)C1 (stereo not drawn) | -11 | -4 | -7 | 12 | -7
Cc1ccc(OCC(=O)NC(=S)Nc2cccc(NC(=O)c3ccc(Cl)cc3Cl)c2)cc1 | -9 | -4 | 63* | -2 | 8
Cc1nc(-c2nnc(SCC(=O)Nc3ccc(Cl)cc3)n2C)cs1 | -6 | nt | -7 | -1 | -1
CCc1ccc(NC(=O)COc2ccc(/C=C(/C#N)c3nc4ccccc4[nH]3)cc2OC)cc1 | 2 | -13 | 56* | 59 | 34
COc1ccc2[nH]c3c(=O)n(Cc4ccc(C(=O)N5CCCC5)cc4)c(=S)[nH]c3c2c1 | 12 | 0 | -34 | 1 | 78*
CC(C)Nc1ccc(C(CC(N)=O)NC(=O)c2ccc(Br)cc2)cc1[N+](=O)[O-] (stereo not drawn) | -16 | nt | 65* | 6 | 2
CCCC(=O)Nc1ccc2c(c1)nc(CCN1CCCCC1)n2C | -2 | nt | -8 | -3 | 4
Cc1cc(C)c2cc(C(=O)N3CCc4ccccc4C3)[nH]c2c1 | -6 | nt | -7 | -3 | -6
